The source of these data is PubChem BioAssay (NCATS).

Each structure is given as a SMILES string. Results filed as inconclusive are left out. A call without a number means that no potency is given here. Calls of active or inactive are those of the source. Calls come from the whole dose curve.
Potency is the fitted concentration of half-maximal effect.

This assay can be described thus: Primary qHTS for Huh7 cytotoxicity: counterscreen for inhibitors of MERS-S pseudotyped particle cell entry (AID 1479147). The settings on record: cell viability read-out; series mostly up to 57.1 µM. Background: Quantitative high-throughput screening tests each substance at several concentrations.
For `Fc1ccc([C@@H]2CCNC[C@H]2COc2ccc3c(c2)OCO3)cc1`, the Potency entry is “inactive”. Take `O=C1c2cccc3c2[C@H](CCC3)CN1[C@@H]1CN2CCC1CC2`: the Potency entry was “inactive”. Take `N=C(N)c1ccc(OCCCCCOc2ccc(C(=N)N)cc2)cc1`: the Potency entry is “inactive”. As to `Cn1c(=O)c2c(ncn2CC(O)CO)n(C)c1=O` (stereo not given), the Potency entry was “inactive”.

Turning to `O=C1c2c(O)ccc(O)c2C(=O)c2c(NCCNCCO)ccc(NCCNCCO)c21`, the Potency is 25.1 µM (active). For `CCCN1C[C@H](CSC)C[C@@H]2c3cccc4[nH]cc(c34)C[C@H]21`, the Potency entry was “inactive”. With `COc1ccc2nc(S(=O)Cc3ncc(C)c(OC)c3C)[nH]c2c1` (stereo not given), the Potency result is “inactive”. For `CO[C@@]12[C@H](COC(N)=O)C3=C(C(=O)C(C)=C(N)C3=O)N1C[C@@H]1N[C@@H]12`, the Potency entry is “inactive”. As for `CC(=O)O[C@]1(C(C)=O)CC[C@H]2[C@@H]3C=C(C)C4=CC(=O)CC[C@]4(C)[C@H]3CC[C@@]21C`, the entry is “inactive”; as for `CC[C@@]1(O)C(=O)OCc2c1cc1n(c2=O)Cc2cc3c(CN(C)C)c(O)ccc3nc2-1`, “inactive”. Turning to `COc1ccc(OC)c(C(O)CNC(=O)CN)c1` (stereo not given), the Potency entry is “inactive”. Take `CCCC(CCC)C(=O)O`: the Potency entry was “inactive”.

As for `Cc1nc(Nc2ncc(C(=O)Nc3c(C)cccc3Cl)s2)cc(N2CCN(CCO)CC2)n1`, the Potency entry was “inactive”. As for `CC[C@]1(O)C[C@H]2CN(CCc3c([nH]c4ccccc34)[C@@](C(=O)OC)(c3cc4c(cc3OC)N(C=O)[C@H]3[C@@](O)(C(=O)OC)[C@H](OC(C)=O)[C@]5(CC)C=CCN6CC[C@]43[C@@H]65)C2)C1`, the entry is “inactive”.

`Cn1cnc([N+](=O)[O-])c1Sc1ncnc2nc[nH]c12`: the Potency result is “inactive”. Take `Cc1nc2n(c(=O)c1CCN1CCC(c3noc4cc(F)ccc34)CC1)CCCC2`: the Potency result is “inactive”.

Consider `Nc1ncn([C@@H]2O[C@H](CO)[C@@H](O)[C@H]2O)c(=O)n1`, for which the Potency entry was “inactive”. To `COc1cc2c(cc1OC)C(=O)C(CC1CCN(Cc3ccccc3)CC1)C2` (stereo not given) belongs “inactive”. As to `COC(=O)C1=C(C)NC(C)=C(C(=O)OCCN(C)Cc2ccccc2)C1c1cccc([N+](=O)[O-])c1` (stereo not given), the Potency result is “inactive”. To `COc1cc(Nc2c(C#N)cnc3cc(OCCCN4CCN(C)CC4)c(OC)cc23)c(Cl)cc1Cl` belongs 28.2 µM (active); to `COc1ccccc1Oc1c(NS(=O)(=O)c2ccc(C(C)(C)C)cc2)nc(-c2ncccn2)nc1OCCO`, “inactive”. As to `CC1(C)NC(=O)N(c2ccc([N+](=O)[O-])c(C(F)(F)F)c2)C1=O`, the Potency entry was “inactive”.

Turning to `CCC[C@H](N[C@@H](C)C(=O)N1[C@H](C(=O)O)C[C@@H]2CCCC[C@@H]21)C(=O)OCC`, the Potency entry is “inactive”.

In the case of `CC[C@H](C)C(=O)O[C@H]1C[C@@H](C)C=C2C=C[C@H](C)[C@H](CC[C@@H]3C[C@@H](O)CC(=O)O3)[C@H]21`, the Potency result is “inactive”. With `CC(=O)[C@]1(O)Cc2c(O)c3c(c(O)c2[C@@H](O[C@H]2C[C@H](N)[C@H](O)[C@H](C)O2)C1)C(=O)c1ccccc1C3=O`, the Potency was 7.08 µM (active). As for `CCCCNc1ccc(C(=O)OCCOCCOCCOCCOCCOCCOCCOCCOCCOC)cc1`, the Potency result was “inactive”.

For the molecule `O=c1c(O)c(-c2ccc(O)c(O)c2)oc2cc(O)cc(O)c12`, the Potency entry is “inactive”. As for `Nc1[nH]c(=O)ncc1F`, the entry is “inactive”. With `CN1C(=O)CC(C)(c2ccccc2)C1=O` (stereo not given), the Potency result is “inactive”. Take `CN1CCN(C2=Nc3ccccc3Oc3ccc(Cl)cc32)CC1`: the Potency entry was “inactive”.
